From PubChem
Rows were chosen to be rich in hits. Some 3% of all compounds tested hit in one or more screens of this group.
Tau fibril FP – qHTS for Inhibitors of Tau Fibril Formation, Fluorescence Polarization. Microtubule-associated protein tau (Homo sapiens), P10636. K18 P301L tau heparin fibrillization, Alexa594 FP, 6 h. Potency, µM (doses to about 57.7 µM), for inactives: at the highest dose activity, negative = inhibition, most hits filed as inhibitors. 0.39% of 280,000 active. AID 1468, 2008; note: nearly all actives have a fitted effect of over 55% in size
Target sequence (P10636 561-689 P618L limits assumed): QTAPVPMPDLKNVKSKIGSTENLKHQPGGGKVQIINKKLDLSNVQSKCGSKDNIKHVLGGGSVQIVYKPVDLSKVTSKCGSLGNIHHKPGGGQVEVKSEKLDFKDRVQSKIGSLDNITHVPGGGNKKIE
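K18 P301L tau (15 uM unlabeled/0.24 uM Alexa 594-labeled, final) + compound + heparin 20 uM final; 100 mM NaOAc pH 7; 6 hr 37 C; ThT 30 uM final added, 1 hr RT; FP ex 555/em 632 nm.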
Tau ThT inhib – qHTS for Inhibitors of Tau Fibril Formation, Thioflavin T Binding | recombinant tau K18 P301L, heparin-induced fibrillization, ThT fluorescence | Potency, µM (titrated, usually from 57.4 µM), for the others: top-dose activity, negative = inhibition, hits mostly inhibitors | 2.1% of 270,000 active | Microtubule-associated protein tau (Homo sapiens), P10636; note: nearly all actives have a fitted effect of over 55% in size
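Heparin-induced fibrillization of the P301L-mutant K18 repeat-domain fragment of human tau was followed by ThT binding in quantitative high-throughput format.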
Tau fluor counter – Counterscreen qHTS for Inhibitors of Tau Fibril Formation, Fluorescence Polarization; tau K18 P301L (four-repeat tau fragment) Alexa594 fluorescence, heparin fibrillization; Potency, µM (top dose mostly 57.7 µM), for inactives: at the top dose activity change, negative = decrease; 0.93% of 280,000 active; AID 1463, 2008; note: nearly all actives have a fitted effect of over 55% in size
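Human K18 P301L tau (15 uM unlabeled plus 0.24 uM Alexa 594-labeled, final) in 100 mM sodium acetate pH 7 was mixed with compound and 20 uM heparin and incubated 6 hr at 37 C.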
TRb SRC2 PPI – qHTS for Inhibitors of the Interaction of Thyroid Hormone Receptor and Steroid Receptor Coregulator 2. Thyroid hormone receptor beta (Homo sapiens), P10828. TRbeta-SRC2 peptide binding, fluorescence polarization; receptor liganded with 1 µM T3. Potency, µM (series often up to 106 µM), inactives show top-dose activity change, negative = inhibition, most hits filed as inhibitors. 0.065% of 280,000 active. AID 1469, 2008;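 note: plate controls were bound peptide for no effect and peptide without receptor for full effect; nearly all actives have a fitted effect of over 50% in size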
Target sequence (P10828 whole entry, looked up): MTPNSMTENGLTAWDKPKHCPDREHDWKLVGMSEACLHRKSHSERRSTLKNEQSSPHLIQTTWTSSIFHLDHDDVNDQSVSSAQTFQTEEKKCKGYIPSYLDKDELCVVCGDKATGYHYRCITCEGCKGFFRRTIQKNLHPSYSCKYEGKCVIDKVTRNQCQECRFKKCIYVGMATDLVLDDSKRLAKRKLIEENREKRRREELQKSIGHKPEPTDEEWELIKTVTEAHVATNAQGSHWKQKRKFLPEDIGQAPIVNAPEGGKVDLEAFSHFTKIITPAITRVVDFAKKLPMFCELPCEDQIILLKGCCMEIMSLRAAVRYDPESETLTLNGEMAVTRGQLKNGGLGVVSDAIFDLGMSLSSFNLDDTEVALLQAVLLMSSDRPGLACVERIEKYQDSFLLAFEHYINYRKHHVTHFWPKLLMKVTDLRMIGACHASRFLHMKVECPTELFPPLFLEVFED
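TRb LBD 0.6 uM + Texas Red SRC2 peptide 20 nM, 1 uM T3, Tris buffer w/ 5% DMSO; compound pinned, 5 h RT; FP read ex 555/em 632; normalized to unbound and bound controls.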
TR SRC2 fluor cs – Total Fluorescence Counterscreen for Inhibitors of the Interaction of Thyroid Hormone Receptor and Steroid Receptor Coregulator 2. Potency, µM (highest dose often 106 µM), for inactives: top-dose fluorescence change, negative = quenching. AID 1479, 2009. 0.29% of 280,000 active. TRb/SRC2 Texas Red total fluorescence interference; active = well fitted curve in either direction with a large enough effect; inconclusive = small, poorly fitted or top-dose-only effect
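Flags fluorescent or light-absorbing compounds by total fluorescence, S + 2P, at 555 nm excitation and 632 nm emission. Mixture: 20 nM Texas Red SRC2 peptide, 0.6 uM human TRb LBD, 1 uM T3, 5% DMSO; compound exposure 5 h at ambient temperature.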
The depositor's hits bear a star; ? = inconclusive; . = not tested or not shown; ! = a repeat was not active; [ ] = remark or other dose. Unless noted, calls come from the whole dose curve; as a rule, active = well fitted curve in the direction sought with a large enough effect; inconclusive = small, poorly fitted or top-dose-only effect, or another doubt; inactive = no such curve, though single readings can be large; an effect the other way counts as inactive or inconclusive. Unless noted, % is set by controls: 0 for no effect and ±100 for the full control effect; potency is the fitted concentration of half-maximal effect.

SMILES	Tau fibril FP	Tau ThT inhib	Tau fluor counter	TRb SRC2 PPI	TR SRC2 fluor cs
COc1ccccc1Nc1nc(-c2sc(NC(=O)c3ccco3)nc2C)cs1	11%	3.5µM*	?	7%	1%
CCCSc1ncc(Cl)c(C(=O)N(Cc2ccc(N(C)C)cc2)C2CCS(=O)(=O)C2)n1 (stereo unspecified)	-6%	?	?	-13%[53 µM]	4.5µM*[quencher]
CC#C[C@]1(O)CC[C@H]2C3CCC4=CC(=O)CCC4=C3[C@@H](c3ccc(N(C)C)cc3)C[C@@]21C (stereo partly specified)	14%	-21%	-27%	4%	-7%
COc1ccc2c(c1)c1c(c(=O)n(-c3ccc(F)c(Cl)c3)c(=O)n1Cc1ccccc1C)n2C	2%	7%	7%	3%	-1%
Cc1cc(=O)n2[nH]c(N)c(N=Nc3ccccc3F)c2n1	10%	11µM*	-5%	2%	-7%
Cc1ccc2scc(N3CCc4ccccc4C3)c(=O)c2c1	?	7.1µM*	?	-3%	0%
CC1(OC(=O)C2CCCC2)C(=O)C=C2C=C(c3ccsc3)N(c3cccc(C#N)c3)C=C2C1=O (stereo unspecified)	0%[11.6 µM]	1%[11.5 µM]	2%[11.6 µM]	7%[11.2 µM]	3%[11.2 µM]
Cc1cc(NS(=O)(=O)c2cn(C)c(C)n2)ccc1Br	-9%	3%	-4%	-6%	-1%
CC(C)OC(=O)c1c(NC(=O)C2c3ccccc3Oc3ccccc32)sc2c1CCCC2	-10%	-8%	-17%	1%	2%
Cc1ccc(C2=NC(=O)/C(=C/c3cc(O)c(O)c(Br)c3)S2)cc1	?	4µM*	2.8µM*[quencher]	11%	0%
CCOCCCNC(=O)c1ccc(-n2c(-c3ccccc3)cc3c2CCCCC3)cc1	20µM*	13%	?	2%	?
COc1ccccc1CNC(=O)CSc1ccc(-c2sc(-c3ccccc3)nc2C)nn1	5%	?	-22%	0%	-3%
COc1cc(OC)c(NC(=O)NCCn2nnc3cc(S(=O)(=O)N(C)C)ccc32)cc1Cl	9%	-7%	-19%	-9%	-2%
COc1cccc(Cn2c(=O)n(CCc3ccccc3)c(=O)c3c2c2cc(OC)ccc2n3C)c1	-4%	-3%	-20%	2%	-2%
CC(C)(C)C(=O)NC1(C(F)(F)F)C(=O)Nc2c1c(=O)[nH]c(=O)n2-c1ccccc1 (stereo unspecified)	-1%	-15%	-11%	-3%	3%
O=C(CS(=O)(=O)c1cccc2nsnc12)NCc1ccc(Cl)cc1	1%	1%	-1%	-18%	1.8µM*[quencher]
CCOc1ccc(N=Nc2c(=O)[nH]n3c(=O)c4c([nH]c23)CCCC4)cc1	-6%	1.8µM*	?	3%	-17%
Cc1ccc(NC(=O)C2CCN(C(=O)c3cnn(-c4ccccc4)c3-n3cccc3)CC2)cc1C	4%	-14%	-19%	5%	-1%
c1ccc2c(Cc3c[nH]c4ccccc34)c[nH]c2c1	?	?	16µM*![quencher]	-5%	0%
CC1CCN(c2ccc(C(=O)Nc3ccc4c(c3)OCO4)cc2[N+](=O)[O-])CC1	11%	4µM*	?	9%	0%
COc1ccc(C2=CC3=C(Br)C(=O)C(C)(OC(=O)c4ccc(Cl)nc4)C(=O)C3=CO2)cc1 (stereo unspecified)	?	28µM*	?	2%	11%
O=C(NCc1cccc(F)c1)c1ccc(-n2cnc3cccnc32)cc1	-12%	-5%	-10%	-8%	0%
CCCCn1cc(S(=O)(=O)c2ccc(CC)cc2)c(=O)c2cc(F)c(N3CCOCC3)cc21	-3%	-8%	-5%	-2%	?
CN(C)c1ccc(N=Cc2nc(-c3ccccc3)oc2OC(=O)c2cccc(Br)c2)cc1	?	10µM*	-27%	-5%	-3%
CC(C)C(=O)N(Cc1ccccc1)c1ccccn1	-6%	4%	1%	-3%	2%
SMILES	Tau fibril FP	Tau ThT inhib	Tau fluor counter	TRb SRC2 PPI	TR SRC2 fluor cs
CCOc1ccc(CNS(=O)(=O)c2cc3c(cc2C)NC(=O)CO3)cc1OC	-11%	-12%	-16%	4%	-3%
CCN(c1ccccc1)S(=O)(=O)c1ccc(Cl)c(NC(=O)COC(=O)c2cc(O)c3ccccc3c2O)c1	?	11µM*	8.9µM*[quencher]	-2%	-3%
COc1cccc(Nc2ccccc2C(=O)O)c1	-5%	-8%	-3%	2%	1%
CC(C)(C)c1cc[n+](C2=C([O-])c3ccccc3C(=O)/C2=N\S(=O)(=O)c2cccs2)cc1	-9%	18µM*	?	8%	-9%
O=C(Nc1cccc(Cl)c1)c1cnc2sc(N3CCCC3)nn2c1=O	1%	3%	4%	5%	1%
COc1cc(/C=N/NC(=O)c2ccc(CN(C)S(=O)(=O)c3ccc(C)cc3)cc2)ccc1O	6%	?	16µM*[quencher]	-2%	-2%
Cc1cccc(NC2=C/C(=N/S(=O)(=O)c3cccs3)c3ccccc3C2=O)c1	4%	15%	-4%	-1%	-4%
CCOC(=O)/C(=N\Nc1ccccc1)c1csc(Nc2ccc(C)cc2)n1	8%	?	7.1µM*[quencher]	-6%	-7%
COC(=O)c1cc(NC(=O)c2cc(-c3ccc(OC)cc3)oc2C(F)(F)F)ccc1N1CCOCC1	?	.	8.9µM*[quencher]	6%	-3%
COc1ccc(Nc2nnc(SC(C(=O)Nc3cc(C)ccc3C)c3ccccc3)s2)cc1 (stereo unspecified)	?	-6%	?	-2%	-1%
CNC(=O)c1c(NC(=O)c2nc3ccccc3s2)sc2c1CCC2	12%	7.1µM*	?	10%	-15%
O=C(Nc1cccc(C(F)(F)F)c1)Oc1ccc(Cl)c2cccnc12	20µM*	-15%	?	7%	-4%
Cc1[nH]c2ccccc2c1/C=N/Nc1ccc([N+](=O)[O-])cc1	4%	0%	-1%	-2%	-6%
COc1ccc(-c2[nH]c(-c3cc(OC)c4c(c3)OCO4)nc2-c2ccccc2)cc1	?	?	13µM*[quencher]	10%	-2%
S=C1NC=NC2N=CNC12 (stereo unspecified)	.	.	.	4%	-2%
COc1ccc(CNc2ccc3cn[nH]c3c2)c(OC)c1OC	?	28µM*	?	-18%	-4%
COc1ccc(C2C(C#N)=C(C)NC3=C2C(=O)c2ccccc23)cc1 (stereo unspecified)	-11%	?	-26%	3%	-7%
Cc1ccc(C)n1-c1cc([N+](=O)[O-])ccc1-n1ccnc1	2%	-6%	-8%	-3%	-4%
Cc1ccccc1-c1cc(C(=O)Nc2sc(C)c(C)c2C(N)=O)c2ccccc2n1	?	22µM*	?	0%	2%
